Reference: the supplement of paper PMC6411743
± gives the standard deviation of the averaged measurements. The full data set covers some 6,500 targets. This sample favours those with the largest changes.

What follows are targets tested with Nc1ncnc2c1ncn2[C@@H]1O[C@H](COP(=O)(O)OP(=O)(O)OP(=O)(O)O)[C@@H](O)[C@H]1O [adenosine triphosphate] (assay: NP40-soluble protein abundance relative to vehicle (solubility fold change) (ratio); higher = more soluble protein in presence of ATP). Settings: concentration: 6mM.
Method in brief: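 Each value is a fold change relative to the detergent-processed vehicle, calculated per replicate from vsn-normalised intensities. Jurkat crude lysate received eight concentrations (0.1 to 10 mM) for 10 min at room temperature and 3 min at 37 °C, then was solubilised in 0.8% NP40 with benzonase (60 min, 4 °C). The ultracentrifuged supernatant was TMT-labelled and run by LC-MS/MS in three independent experiments.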

Chain of UniProt P52272 (P52272 whole entry, one chain of several): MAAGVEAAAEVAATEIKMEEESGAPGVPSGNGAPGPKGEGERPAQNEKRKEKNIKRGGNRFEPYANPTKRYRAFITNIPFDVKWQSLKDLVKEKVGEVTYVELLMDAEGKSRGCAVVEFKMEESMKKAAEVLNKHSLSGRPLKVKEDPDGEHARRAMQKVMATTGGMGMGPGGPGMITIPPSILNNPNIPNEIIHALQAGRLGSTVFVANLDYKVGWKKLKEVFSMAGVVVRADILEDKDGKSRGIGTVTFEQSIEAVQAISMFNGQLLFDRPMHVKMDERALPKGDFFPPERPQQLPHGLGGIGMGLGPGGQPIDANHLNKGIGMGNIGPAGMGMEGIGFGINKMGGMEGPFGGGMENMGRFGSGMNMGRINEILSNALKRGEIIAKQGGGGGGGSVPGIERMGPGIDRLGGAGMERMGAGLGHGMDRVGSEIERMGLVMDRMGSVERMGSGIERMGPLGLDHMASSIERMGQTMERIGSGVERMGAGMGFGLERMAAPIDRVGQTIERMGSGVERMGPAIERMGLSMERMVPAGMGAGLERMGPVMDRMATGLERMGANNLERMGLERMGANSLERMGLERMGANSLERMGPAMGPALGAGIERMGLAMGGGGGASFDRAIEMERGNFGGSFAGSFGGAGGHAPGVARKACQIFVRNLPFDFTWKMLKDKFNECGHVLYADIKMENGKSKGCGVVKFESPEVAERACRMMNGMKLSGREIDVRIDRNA
Chain of UniProt P56556 (P56556 whole entry, one chain of several): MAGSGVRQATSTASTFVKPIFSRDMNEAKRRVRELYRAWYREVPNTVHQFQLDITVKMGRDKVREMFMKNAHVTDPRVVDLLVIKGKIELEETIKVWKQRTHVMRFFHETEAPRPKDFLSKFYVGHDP
Chain of UniProt Q8WYJ6 (Q8WYJ6 whole entry, one chain of several): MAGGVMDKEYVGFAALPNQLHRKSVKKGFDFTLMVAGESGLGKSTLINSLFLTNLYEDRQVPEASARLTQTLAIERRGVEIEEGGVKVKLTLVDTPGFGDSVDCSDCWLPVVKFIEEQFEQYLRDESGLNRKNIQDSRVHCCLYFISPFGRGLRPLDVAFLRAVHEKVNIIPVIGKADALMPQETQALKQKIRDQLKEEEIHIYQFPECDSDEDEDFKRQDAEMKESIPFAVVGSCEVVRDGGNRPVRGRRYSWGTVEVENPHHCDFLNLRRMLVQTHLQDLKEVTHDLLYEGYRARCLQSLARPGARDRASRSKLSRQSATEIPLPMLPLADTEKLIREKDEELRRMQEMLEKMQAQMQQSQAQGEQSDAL
Chain of UniProt Q8WYH8 (Q8WYH8 whole entry, one chain of several): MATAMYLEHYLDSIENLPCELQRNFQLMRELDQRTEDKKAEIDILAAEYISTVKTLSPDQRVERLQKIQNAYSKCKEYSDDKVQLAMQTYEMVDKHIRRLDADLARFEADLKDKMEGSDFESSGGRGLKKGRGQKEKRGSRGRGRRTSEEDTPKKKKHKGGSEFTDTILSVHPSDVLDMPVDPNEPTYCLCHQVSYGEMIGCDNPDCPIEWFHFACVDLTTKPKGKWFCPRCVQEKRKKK
Chain of UniProt Q96MF7 (Q96MF7 whole entry, one chain of several): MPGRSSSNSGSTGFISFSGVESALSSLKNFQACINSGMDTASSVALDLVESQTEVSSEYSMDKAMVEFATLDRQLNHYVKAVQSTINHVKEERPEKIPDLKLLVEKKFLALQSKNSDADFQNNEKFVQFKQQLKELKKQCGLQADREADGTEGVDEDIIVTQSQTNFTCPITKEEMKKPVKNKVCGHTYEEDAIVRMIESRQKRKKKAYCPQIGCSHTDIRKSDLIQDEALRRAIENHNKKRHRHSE
Chain of UniProt Q99081 (Q99081 whole entry, one chain of several): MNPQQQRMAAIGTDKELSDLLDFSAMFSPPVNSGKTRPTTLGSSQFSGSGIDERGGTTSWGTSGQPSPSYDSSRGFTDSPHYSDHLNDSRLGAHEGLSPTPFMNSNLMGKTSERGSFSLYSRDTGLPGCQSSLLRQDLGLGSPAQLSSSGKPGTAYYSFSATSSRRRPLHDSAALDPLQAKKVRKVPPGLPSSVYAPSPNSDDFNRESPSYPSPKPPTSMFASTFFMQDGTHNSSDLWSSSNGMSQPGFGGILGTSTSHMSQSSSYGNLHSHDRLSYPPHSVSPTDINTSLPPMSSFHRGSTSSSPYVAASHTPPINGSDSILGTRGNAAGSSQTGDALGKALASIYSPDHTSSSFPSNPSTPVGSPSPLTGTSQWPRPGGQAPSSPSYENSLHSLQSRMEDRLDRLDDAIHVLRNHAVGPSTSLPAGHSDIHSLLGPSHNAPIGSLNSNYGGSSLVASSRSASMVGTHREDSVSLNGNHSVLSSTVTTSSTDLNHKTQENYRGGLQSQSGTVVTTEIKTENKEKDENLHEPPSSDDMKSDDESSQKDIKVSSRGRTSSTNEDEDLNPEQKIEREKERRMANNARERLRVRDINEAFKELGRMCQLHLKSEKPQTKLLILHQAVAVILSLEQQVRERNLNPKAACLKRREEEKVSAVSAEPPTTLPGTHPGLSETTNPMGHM
Chain of UniProt P13693 (P13693 whole entry, one chain of several): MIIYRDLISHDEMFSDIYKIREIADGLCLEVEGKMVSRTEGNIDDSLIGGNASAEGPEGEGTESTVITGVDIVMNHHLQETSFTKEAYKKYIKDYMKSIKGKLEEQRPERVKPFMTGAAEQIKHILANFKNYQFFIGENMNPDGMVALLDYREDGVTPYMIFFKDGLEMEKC
Chain of UniProt P78549 (P78549 whole entry, one chain of several): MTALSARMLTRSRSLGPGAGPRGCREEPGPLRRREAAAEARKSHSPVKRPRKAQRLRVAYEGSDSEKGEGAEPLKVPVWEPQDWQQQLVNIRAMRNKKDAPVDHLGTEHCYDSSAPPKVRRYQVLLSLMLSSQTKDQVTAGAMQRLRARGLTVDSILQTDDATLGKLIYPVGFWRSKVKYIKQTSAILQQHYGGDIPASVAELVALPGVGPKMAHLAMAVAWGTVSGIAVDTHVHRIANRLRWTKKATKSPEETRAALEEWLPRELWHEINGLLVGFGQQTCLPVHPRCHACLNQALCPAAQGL
Chain of UniProt O14929 (O14929 whole entry, looked up): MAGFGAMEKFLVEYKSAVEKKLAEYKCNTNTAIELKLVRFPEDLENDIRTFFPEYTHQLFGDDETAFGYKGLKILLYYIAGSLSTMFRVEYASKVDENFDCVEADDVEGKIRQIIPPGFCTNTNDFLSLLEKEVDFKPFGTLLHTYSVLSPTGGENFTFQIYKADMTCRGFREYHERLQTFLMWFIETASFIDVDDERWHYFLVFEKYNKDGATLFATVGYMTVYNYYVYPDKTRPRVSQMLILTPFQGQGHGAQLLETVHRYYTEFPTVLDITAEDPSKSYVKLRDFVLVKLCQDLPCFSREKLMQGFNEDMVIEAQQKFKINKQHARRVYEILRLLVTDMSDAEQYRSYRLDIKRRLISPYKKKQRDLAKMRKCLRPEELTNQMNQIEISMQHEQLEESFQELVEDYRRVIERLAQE
Chain of UniProt O43772 (O43772 whole entry): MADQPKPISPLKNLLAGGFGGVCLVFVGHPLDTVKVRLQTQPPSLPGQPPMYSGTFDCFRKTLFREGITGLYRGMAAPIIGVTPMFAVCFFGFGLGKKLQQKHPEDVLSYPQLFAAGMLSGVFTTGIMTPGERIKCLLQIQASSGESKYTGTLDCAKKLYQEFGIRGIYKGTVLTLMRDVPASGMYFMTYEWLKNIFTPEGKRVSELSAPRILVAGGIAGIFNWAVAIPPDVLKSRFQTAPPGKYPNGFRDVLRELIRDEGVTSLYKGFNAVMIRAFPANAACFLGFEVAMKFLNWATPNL
Chain of UniProt Q9GZN1 (Q9GZN1 whole entry, one chain of several): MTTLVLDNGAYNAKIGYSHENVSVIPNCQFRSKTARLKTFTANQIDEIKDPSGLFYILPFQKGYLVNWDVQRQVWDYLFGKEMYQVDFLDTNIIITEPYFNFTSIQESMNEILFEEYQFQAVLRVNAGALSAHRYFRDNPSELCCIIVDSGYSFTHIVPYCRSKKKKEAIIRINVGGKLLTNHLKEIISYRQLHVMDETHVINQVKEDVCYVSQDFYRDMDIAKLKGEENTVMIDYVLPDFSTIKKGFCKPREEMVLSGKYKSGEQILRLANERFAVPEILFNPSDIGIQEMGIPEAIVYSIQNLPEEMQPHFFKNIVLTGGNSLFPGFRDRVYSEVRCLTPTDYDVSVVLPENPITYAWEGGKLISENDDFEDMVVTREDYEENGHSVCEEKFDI
Chain of UniProt O43169 (O43169 whole entry, one chain of several): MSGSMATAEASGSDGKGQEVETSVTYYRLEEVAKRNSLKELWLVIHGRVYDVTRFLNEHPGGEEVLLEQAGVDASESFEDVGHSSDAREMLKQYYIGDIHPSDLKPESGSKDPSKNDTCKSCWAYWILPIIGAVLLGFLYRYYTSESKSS
Chain of UniProt O00567 (O00567 whole entry): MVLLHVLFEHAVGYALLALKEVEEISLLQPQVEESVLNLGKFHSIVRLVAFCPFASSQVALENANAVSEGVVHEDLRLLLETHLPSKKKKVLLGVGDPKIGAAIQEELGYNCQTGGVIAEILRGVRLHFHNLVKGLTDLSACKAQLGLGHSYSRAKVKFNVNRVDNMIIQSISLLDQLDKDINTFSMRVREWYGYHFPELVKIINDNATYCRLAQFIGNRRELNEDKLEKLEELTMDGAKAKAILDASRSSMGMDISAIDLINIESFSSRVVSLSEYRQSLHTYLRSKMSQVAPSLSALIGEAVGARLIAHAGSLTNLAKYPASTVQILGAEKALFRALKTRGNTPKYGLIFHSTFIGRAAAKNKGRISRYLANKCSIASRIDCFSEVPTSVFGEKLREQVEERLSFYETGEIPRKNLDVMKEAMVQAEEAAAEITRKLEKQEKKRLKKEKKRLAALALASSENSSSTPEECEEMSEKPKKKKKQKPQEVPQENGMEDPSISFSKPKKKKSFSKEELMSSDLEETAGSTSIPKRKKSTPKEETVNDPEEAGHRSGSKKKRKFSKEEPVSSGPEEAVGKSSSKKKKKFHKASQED

Target	NP40-soluble protein abundance
UniProt O00560|O00560-2	0.896 ± 0.077
DNAJC13 (UniProt O75165)	1.35 ± 0.12
DYNC1LI2 (UniProt O43237)	0.959 ± 0.14
J3KNW7|Q9Y592|Q9Y592-2 (UniProt Q9Y592)	1.04 ± 0.028
SLC25A20 (UniProt O43772)	0.822 ± 0.099
C9JLB7|Q96HP4 (UniProt Q96HP4)	1.12 ± 0.17
B1AJY7|O75832 (UniProt O75832)	0.977 ± 0.076
A0A0A0MTC1|A0A0A0MTR7 (UniProt Q63HN8)	1.03 ± 0.074
H3BPD5|P78549|P78549-2|P78549-3 (UniProt P78549)	1.51 ± 0.2
J3KTD6|Q96GD4|Q96GD4-5 (UniProt Q96GD4)	1.58 ± 0.25
A0A0C4DGQ5|P04632 (UniProt P04632)	0.884 ± 0.039
A0A0G2JPT5|O75943|O75943-2 (UniProt O75943)	1.7 ± 0.33
B7ZBA0|Q8NI27 (UniProt Q8NI27)	2.09 ± 0.2
A0A0C4DGB9|Q9H2U2 (UniProt Q9H2U2)	0.93 ± 0.051
E9PEN0|Q8WYH8|Q8WYH8-2 (UniProt Q8WYH8)	1.5 ± 0.16
E7EUT5|P04406 (UniProt P04406)	0.939 ± 0.043
B4DWF2|Q9UKS7|Q9UKS7-2 (UniProt Q9UKS7)	1.11 ± 0.089
H0YNP8|Q99081-3|Q99081 (UniProt Q99081)	0.938 ± 0.027

Target	NP40-soluble protein abundance
UniProt O43865	0.973 ± 0.1
A0A0B4J2C3|P13693|Q5W0H4 (UniProt P13693)	0.923 ± 0.05
A0A0C4DGS0|P56556 (UniProt P56556)	0.875 ± 0.066
J3KTE4|J3QR09|P84098 (UniProt P84098)	0.966 ± 0.043
MED7 (UniProt O43513)	1.2 ± 0.37
M0QZM1|M0R019|P52272|P52272-2 (UniProt P52272)	1.07 ± 0.014
UniProt O00567	1.38 ± 0.06
E5RFJ1|Q96MF7 (UniProt Q96MF7)	1.09 ± 0.036
A8MT02|P14678|P14678-2|P14678-3 (UniProt P14678)	1.7 ± 0.26
H7C0H2|Q96EV2|H0Y3K4 (UniProt Q96EV2)	0.982 ± 0.075
H3BUX2|J3KNF8|O43169 (UniProt O43169)	0.865 ± 0.077
I3L2M1|J3KNL2|Q8WYJ6 (UniProt Q8WYJ6)	0.928 ± 0.033
UniProt A0FGR8-2|H7BXI1|A0FGR8-6	0.997 ± 0.052
E7EQI7|Q12768 (UniProt Q12768)	0.962 ± 0.11
A0A087WYN9|Q7Z478 (UniProt Q7Z478)	2.57 ± 0.045
F8W057|Q9GZN1|Q9GZN1-2 (UniProt Q9GZN1)	1.03 ± 0.089
HAT1 (UniProt O14929)	0.895 ± 0.15
J9JID7|Q03252 (UniProt Q03252)	1.06 ± 0.037

Same assay, conditions: concentration: 8mM

Target	NP40-soluble protein abundance
UniProt O00560|O00560-2	0.9459 ± 0.0062
DNAJC13 (UniProt O75165)	1.68 ± 0.12
DYNC1LI2 (UniProt O43237)	0.92 ± 0.075
J3KNW7|Q9Y592|Q9Y592-2 (UniProt Q9Y592)	1.07 ± 0.062
SLC25A20 (UniProt O43772)	0.884 ± 0.028
C9JLB7|Q96HP4 (UniProt Q96HP4)	1.17 ± 0.14
B1AJY7|O75832 (UniProt O75832)	0.947 ± 0.056
A0A0A0MTC1|A0A0A0MTR7 (UniProt Q63HN8)	1.2 ± 0.049
H3BPD5|P78549|P78549-2|P78549-3 (UniProt P78549)	1.72 ± 0.19
J3KTD6|Q96GD4|Q96GD4-5 (UniProt Q96GD4)	1.71 ± 0.032
A0A0C4DGQ5|P04632 (UniProt P04632)	0.885 ± 0.0089
A0A0G2JPT5|O75943|O75943-2 (UniProt O75943)	1.69 ± 0.28
B7ZBA0|Q8NI27 (UniProt Q8NI27)	2.4 ± 0.17
A0A0C4DGB9|Q9H2U2 (UniProt Q9H2U2)	0.952 ± 0.038
E9PEN0|Q8WYH8|Q8WYH8-2 (UniProt Q8WYH8)	1.85 ± 0.6
E7EUT5|P04406 (UniProt P04406)	0.954 ± 0.024
B4DWF2|Q9UKS7|Q9UKS7-2 (UniProt Q9UKS7)	1.1 ± 0.061
H0YNP8|Q99081-3|Q99081 (UniProt Q99081)	0.916 ± 0.018

Target	NP40-soluble protein abundance
UniProt O43865	0.96 ± 0.081
A0A0B4J2C3|P13693|Q5W0H4 (UniProt P13693)	0.919 ± 0.035
A0A0C4DGS0|P56556 (UniProt P56556)	0.926 ± 0.053
J3KTE4|J3QR09|P84098 (UniProt P84098)	0.908 ± 0.057
MED7 (UniProt O43513)	1.23 ± 0.26
M0QZM1|M0R019|P52272|P52272-2 (UniProt P52272)	1.04 ± 0.019
UniProt O00567	1.68 ± 0.064
E5RFJ1|Q96MF7 (UniProt Q96MF7)	1.01 ± 0.018
A8MT02|P14678|P14678-2|P14678-3 (UniProt P14678)	1.7 ± 0.22
H7C0H2|Q96EV2|H0Y3K4 (UniProt Q96EV2)	0.958 ± 0.067
H3BUX2|J3KNF8|O43169 (UniProt O43169)	0.815 ± 0.059
I3L2M1|J3KNL2|Q8WYJ6 (UniProt Q8WYJ6)	0.932 ± 0.04
UniProt A0FGR8-2|H7BXI1|A0FGR8-6	1.02 ± 0.03
E7EQI7|Q12768 (UniProt Q12768)	1.07 ± 0.068
A0A087WYN9|Q7Z478 (UniProt Q7Z478)	2.68 ± 0.07
F8W057|Q9GZN1|Q9GZN1-2 (UniProt Q9GZN1)	1.2 ± 0.028
HAT1 (UniProt O14929)	0.97 ± 0.09
J9JID7|Q03252 (UniProt Q03252)	1.03 ± 0.047
